Screening data from PubChem BioAssay.
FMDV antiviral: antivirals against foot and mouth disease virus | FMDV antiviral cell-based qHTS | Potency, µM (doses to about 57.9 µM), for inactives: at the highest dose activity change, negative = inhibition, most hits filed as inhibitors | 410,000 compounds, 1.2% hits; calls by dose curve; tested in HEK293T cells; also: read-out not given here; potency is read from the fitted curve at half-maximal effect; nearly all actives have a fitted effect of over 45% in size
Vaccinia mCherry: vaccinia inhibition (mCherry reporter). Vaccinia virus mCherry reporter infection, fluorescence. Potency, µM (series often up to 36.5 µM), for the others: at the top dose activity change, negative = inhibition, usual class: inhibitors. 310,000 compounds, 0.63% hits. AID 720579; calls by dose curve; tested in A549 cells; also: potency is read from the fitted curve at half-maximal effect; nearly all actives have a fitted effect of over 35% in size
HCV inh: HCV inhibition | Huh7.5.1 HCVcc-Cre infection, luciferase reporter, 44 h | Potency, µM (highest dose often 41.8 µM), for the others: top-dose activity change, negative = inhibition, actives largely listed as inhibitors | 340,000 compounds, 3.4% hits; also: potency is read from the fitted curve at half-maximal effect
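Cells seeded at 1,000/well and cultured 4 h, then compounds added followed by HCVcc-Cre virus (~0.5 moi). After 44 h further culture, luciferase substrate was added, plates held 15 min at room temperature, and luminescence read for 15 sec.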
Sm TGR block: inhibitors of Schistosoma mansoni thioredoxin glutathione reductase; Q962Y6; purified TGR, DTNB reduction, TNB absorbance 405 nm; Potency, µM (top dose mostly 114 µM), for inactives: at the highest dose activity change, negative = inhibition, usual class: inhibitors; 360,000 compounds, 3% hits; AID 485364; also: potency is read from the fitted curve at half-maximal effect; nearly all actives have a fitted effect of over 60% in size
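TGR 20 nM + NADPH 100 uM (dispensed conc.), cpd preinc 15 min RT; start with NADPH (500 uM addition) then DTNB (15 mM addition). Kinetic TNB absorbance, 405 nm filter. Four-parameter Hill fit across titration.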
HCMV antiviral: human cytomegalovirus inhibition; activity change, negative = inhibition, % at 57.5 µM; 410,000 compounds, 4.5% hits; HFF cells, HCMV-luciferase reporter, 72 h; active compounds read low; in the data active = activity change below about -60%; inconclusive = no clear call, values can overlap the other calls; inactive = above about -39%
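Inhibition of viral replication was scored as loss of reporter luminescence in HFFs infected with HCMV-luciferase (MOI 1 PFU/cell) for 72 h; compounds tested at 2 doses, normalized to buffer and Salinomycin controls.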
VACV Venus inh: inhibitors of vaccinia virus (Venus reporter); Vaccinia virus Venus reporter expression, fluorescence; Potency, µM (doses to about 36.5 µM), without a hit: top-dose activity change, negative = inhibition, usual class: inhibitors; 330,000 compounds, 0.46% hits; calls by dose curve; tested in A549 cells; also: potency is read from the fitted curve at half-maximal effect; nearly all actives have a fitted effect of over 30% in size
The depositor's hits bear a star; i = inactive; ? = inconclusive; / = no result shown; + = active, no number; ! = not active in a repeat. In the library only some 9.3% were active in any assay of this set; here they are far more common. Unless noted, calls follow the shape of the dose curve; as a rule, active = well fitted curve in the direction sought with a large enough effect; inconclusive = small, poorly fitted or top-dose-only effect, or another doubt; inactive = no such curve, though single readings can be large; an effect the other way counts as inactive or inconclusive. % is scaled to controls: 0 for no effect and ±100 for the full control effect.

SMILES	FMDV antiviral	Vaccinia mCherry	HCV inh	Sm TGR block	HCMV antiviral	VACV Venus inh
Cc1c(N/C=C(\Cl)C(=O)C(F)(F)F)c(=O)n(-c2ccccc2)n1C	-0.9%	-0.1%	22.5%	14.1µM*	22.7	0.9%
CCCCCCCCCCCCCCCC[n+]1ccc(C)cc1	/	?	/	/	/	28.2µM*
COc1ccc(-c2cnc3c(NC(C)=O)cc(-c4ccccc4CN(C)C)cn23)cc1OC	-0.9%	i	/	/	-16.6	-14.5%
O=C(N/N=C/c1ccc([N+](=O)[O-])cc1)c1cccc2cc[nH]c12	-4.3%	/	6.1%	7.9%	-4.6	/
COC(=O)c1cc(S(=O)(=O)N2CCOCC2)c(N2CCOCC2)cc1N1CCOCC1	-10.5%	-9.4%	1.2%	2.7%	42.4	-15.2%
COc1ccc(NC(=O)C(C)Sc2ccccc2)cc1 (stereo unspecified)	14.2%	/	-25.5%	0.9%	63.6	-19.5%
CC(=O)N1CCN(c2ccc(NCc3ccc(Br)o3)cc2)CC1	-21.6%	/	/	?	-62.1*	/
CSc1ccccc1C(=O)C1CCCN(C(=O)c2cccc(Cn3cccn3)c2)C1 (stereo unspecified)	0.0%	-23.5%	/	/	-20.4	-26.3%
COCCCNC(=O)c1ccc(N(C)S(=O)(=O)c2ccc(OC)cc2)cc1	-24.7%	-7.8%	19.4%	2.3%	-11.1	-11.2%
Nc1nnc(CCCCc2cccs2)o1	-0.9%	i	-3.7%	-24.0%	-31.7	10µM*
Cc1ccc(OCC(=O)Sc2ccc(C)cc2)cc1	?	/	-4.4%	17.8µM*	24.1	-23.6%
O=C(COc1ccc2ccc(=O)oc2c1)Nc1ccc(N2CCOCC2)cc1	-21.5%	-13.0%	7.2%	-5.0%	15.1	-14.4%
CCCCC(=O)NC(c1ccccc1Cl)c1c(O)ccc2ccccc12 (stereo unspecified)	?	?	-4.1%	-10.2%	?	-27.5%
CCOc1ccc(C2C(=O)N(C3CCCCCC3)CC(=O)N2CCc2ccc(OC)c(OC)c2)cc1OC (stereo unspecified)	-7.6%	-2.1%	/	2.6%	-5.7	-16.7%
Cc1cc(N2CCCC2)nc2ccc(NC(=S)NCCCOC(C)C)cc12	-19.0%	/	?	20µM*	?	/
Cc1cccnc1N(C(=O)Nc1cccc(Cl)c1)C1=NCC(C)(C)S1	2.1%	-9.8%	20.9%	-7.2%	-62.2*	-8.6%
CCCSc1nsc(NC(=O)C(c2ccccc2)c2ccccc2)n1	?	?	?	5.1%	/	?
Cc1cccc(NC(=O)/C(C#N)=C\c2cc(C)n(-c3ccc(C(=O)O)cc3)c2C)c1	-14.2%	i	-17.0%	/	-61.0*	-5.8%
CCC(=O)Nc1cc(NC(=O)CSc2ncc(-c3ccc(F)cc3)n2Cc2ccco2)ccc1C	57.4%	-28.3%	?	44.7µM*	86.4	-21.5%
CN(C)CCCN1c2ccccc2Sc2ccc3ccccc3c21	?	10µM*	?	/	17.0	?
CCOC(=O)c1cnc2c(Cl)c(Cl)ccc2c1NCCN1CCOCC1	0.7%	-2.7%	?	39.8µM*!	-12.3	-1.0%
CS(=O)(=O)c1ccc(Cl)c(NC(=O)CCl)c1	25.1µM*	?	?	6.31µM*	-2.2	?
COc1ccc(NC(=O)CSc2ncc(-c3ccc(F)cc3)n2Cc2ccco2)cc1	?	?	?	3.3%	2.7	?
